The values below come from PubChem BioAssay (EPA / NIEHS).

The structures appear in SMILES notation. Results filed as inconclusive are left out. The source made the active and inactive calls. The calls were made as follows: active = hit-call score of the fitted dose curve at least 0.9, where 1 is the maximum; inconclusive = response in the unintended direction; inactive = score below 0.9.

What is called AC50 is the concentration giving half of the maximal activity seen.

The experiment deals with Retinoic acid receptor RXR-alpha (Homo sapiens) (UniProt P19793). Put plainly: OT_NURR1_NURR1RXRa_0480: Odyssey Thera (OT) 8-hour HEK293T Protein Complementation Assay for Nurr1/retinoid X receptor (RXR) (AID 2283385). The procedure: OT_NURR1_NURR1RXRa_0480 is a cell-based assay that uses HEK293T, a human kidney cell line, with measurements taken at 8 hours after chemical dosing in a 384-well plate.OT_NURR1_NURR1RXRa_0480 is one of one assay component(s) measured or calculated from the OT_NURR1_NURR1RXRa_0480 assay. It is designed to make measurements of protein fragment complementation, a form of binding reporter, as detected with fluorescence intensity signals by Protein-fragment Complementation technology.Data from the assay component OT_NURR1_NURR1RXRa_0480 was analyzed into 1 assay endpoint. This assay endpoint, OT_NURR1_NURR1RXRa_0480, was analyzed in the positive analysis fitting direction relative to DMSO as the negative control and baseline of activity. Using a type of binding reporter, measures of receptor for gain-of-signal activity can be used to understand the binding at the pathway-level as they relate to the gene RXRA. Furthermore, this assay endpoint can be referred to as a primary readout, because the performed assay has only produced 1 assay endpoint. To generalize the intended target to other relatable targets, this assay endpoint is annotated to the nuclear receptor intended target family, where the subfamily is non-steroidal.
Retinoic acid receptor RXR-alpha (Homo sapiens), sequence (P19793 whole entry, looked up, the tested form may be a part): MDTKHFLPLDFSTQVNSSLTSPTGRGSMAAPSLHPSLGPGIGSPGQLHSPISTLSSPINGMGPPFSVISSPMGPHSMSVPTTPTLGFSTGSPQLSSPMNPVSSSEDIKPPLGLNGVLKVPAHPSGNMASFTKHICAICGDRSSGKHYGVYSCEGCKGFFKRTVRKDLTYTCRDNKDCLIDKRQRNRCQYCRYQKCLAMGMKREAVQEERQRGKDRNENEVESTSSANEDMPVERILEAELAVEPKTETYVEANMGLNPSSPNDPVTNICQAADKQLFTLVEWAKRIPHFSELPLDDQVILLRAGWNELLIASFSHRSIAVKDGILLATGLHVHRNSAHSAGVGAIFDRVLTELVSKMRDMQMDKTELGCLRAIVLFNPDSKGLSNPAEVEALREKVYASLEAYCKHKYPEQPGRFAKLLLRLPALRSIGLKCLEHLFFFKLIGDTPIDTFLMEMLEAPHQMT
Protein-fragment complementation assay, or PCA, is a method for the identification and quantification of protein-protein interactions. In the PCA, the proteins of interest ("bait" and "prey") are each covalently linked to fragments of a third protein (e.g. DHFR, which acts as a "reporter"). Interaction between the bait and the prey proteins brings the fragments of the reporter protein in close proximity to allow them to form a functional reporter protein whose activity can be measured.
Turning to `CCCCc1ccc(Cl)cc1`, the result was inactive.
Take `C=C[C@@]1(C)CC(=O)[C@]2(O)[C@@]3(C)[C@@H](O)CCC(C)(C)[C@@H]3[C@H](O)[C@H](OC(C)=O)[C@@]2(C)O1`: the AC50 was 0.183 µM (active).
For `N#Cc1ccc(C(c2ccc(C#N)cc2)n2cncn2)cc1`, the result was inactive.
On the same count and under the same terms, to `CCCCC(CC)COC(=O)/C=C/c1ccc(OC)cc1` (stereo not given) belongs “inactive”; to `O=C(O)CC(C(=O)O)S(=O)(=O)O` (stereo not given), “inactive”.
In the case of `CCCCC/C=C\C/C=C\CCCCCCCC(=O)O`, the call was inactive.
Still for that read-out and setting: to `CCCCCC[C@@H](O)C/C=C\CCCCCCCC(=O)OCC(O)CO` (stereo not given in full) belongs “inactive”.
On the same count and under the same terms, to `O=C(OCc1ccccc1)c1ccc(O)cc1` belongs “inactive”.
In the case of `CCCCCCCCCC[N+](C)(CCCCCCCCCC)CCC[Si](OC)(OC)OC`, the AC50 is 11.7 µM (active).
Consider `CC(=O)/C=C/C1C(C)=CCCC1(C)C` (stereo not given), for which the call was inactive.
As for `CCN1CN(CC)CN(CC)C1`, the call was inactive.
Consider `O=C(Oc1ccccc1)c1ccccc1O`, for which the compound was called inactive.
On to `Oc1ccc(-c2ccccc2)c(Cl)c1`, for which the compound was classed as inactive.
Still for that read-out and setting: to `Nc1ccc(C(=O)O)cc1` belongs “inactive”.
Same read-out and setting: for `CCCC(CC)c1ccccc1` (stereo not given) the value was “inactive”.
Consider `O=C(O)c1cc(O)c2ccccc2c1O`, for which the result was inactive.
For `CC(CCC(=O)O)(c1ccc(O)cc1)c1ccc(O)cc1`, the compound was classed as inactive.
Consider `CCCCCCCO`, for which the outcome was inactive.
As for `CC(C)=CCCC(C)=CC#N`, the compound was classed as inactive.
Still for that read-out and setting: to `CC1=CC=C(C(C)C)CC1` belongs “inactive”.
With `Cc1c(C(=O)c2c[nH]n(C)c2=O)ccc(S(C)(=O)=O)c1C1=NOCC1`, the compound was classed as inactive.
On to `O=S(=O)(O)c1ccc(N=Nc2c(O)ccc3ccccc23)cc1`, for which the call was inactive.
Same read-out and setting: for `CCC1COC(=O)O1` (stereo not given) the value was “inactive”; for `CCc1cccc(C)c1N`, “inactive”.
On the same count and under the same terms, for `CC(C)(C)C1CCC(=O)CC1` the value was “inactive”; for `CC(C)c1ccc(O)c(C(C)C)c1`, “inactive”; for `CCCCOCCOC(=O)COc1ccc(Cl)cc1Cl`, “inactive”.
`CC(=O)OCc1ccccc1`: the outcome was inactive.
In the case of `CCCCCCCCCCCCCC(=O)OC(C)C`, the compound was called inactive.
Same read-out and setting: for `O=C(O)c1ccc2c(c1)C(=O)OC2=O` the value was “inactive”; for `CC(C)(c1ccccc1)c1ccc(Nc2ccc(C(C)(C)c3ccccc3)cc2)cc1`, “inactive”; for `Cc1ccc([N+](=O)[O-])cc1N`, “inactive”.
Same read-out and setting: for `Fc1ccc(Br)cc1` the value was “inactive”; for `CC(=O)OC1CCCCC1C(C)(C)C` (stereo not given), “inactive”; for `CC1(C)[C@@H]2CC[C@@]1(C)C(=O)C2`, “inactive”.
For `CCOC(=O)c1ccc(C)cc1`, the compound was called inactive.
For the compound `CCCCCCCCCCCC(=O)N(C)CC(=O)O`, the call was inactive.
On to `CCC[Si](OC)(OC)OC`, for which the outcome was inactive.
Regarding `O=C(Nc1ccccc1)c1cc(Cl)ccc1O`, the outcome was inactive.
`C=C1C[C@H]2[C@@H]3C=C(C)C4=CC(=O)CC[C@]4(C)[C@H]3CC[C@]2(C)[C@@]1(OC(C)=O)C(C)=O`: the AC50 is 27.5 µM (active).
